Assay results from PubChem BioAssay AID1159580 (chemical genetic matrix, 2015).
Several values for one entry are separate records, joined by “and”; a condition that tells them apart may be missing. Equal values may be shown once. Screen size: about 5,500 compounds; about 2,000 (36%) were called active. Roughly 18% stayed inconclusive and do not appear here. No stated cut-off is given here; in the data, active means normalized growth mostly below about 0.91 (no sharp cut-off); inconclusive means no clear call, values can overlap the other calls; inactive means mostly above about 0.92. Some of the results follow.

Test: chemical genetic growth profiling, strain panel (AID 1159580);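 further: tested at 20 µM; growth read once vehicle control cultures reached saturation at 30 °C; 1 = growth at the plate median or of vehicle wells; lower values mean less growth of the strain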
Conditions: S. cerevisiae deletion strains, growth OD

Measured: normalized growth

CC(C)Nc1nc(Cl)nc(NC(C)C)n1
inactive: locus YAL013W, strain DEP1, hits give low values 1.01 | locus YAL021C, strain ccr4, hits give low values 1 | locus YAL026C, strain drs2, hits give low values 0.996 | locus YAL030W, strain snc1, hits give low values 0.998 | locus YBL061C, strain skt5, hits give low values 0.996 | locus YBR009C, strain hhf1, hits give low values 1 | locus YBR021W, strain FUR4, hits give low values 1.01 | locus YBR023C, strain chs3, hits give low values 0.992 | locus YBR171W, strain sec66, hits give low values 0.995 | locus YBR229C, strain ROT2, hits give low values 0.993 | locus YBR231C, strain swc5, hits give low values 0.996 | locus YBR279W, strain paf1, hits give low values 0.994 | locus YCL011C, strain gbp2, hits give low values 0.992 | locus YCL016C, strain dcc1, hits give low values 1 | locus YCL029C, strain bik1, hits give low values 1.01 | locus YCL061C, strain MRC1, hits give low values 0.987 | locus YCL069W, strain vba3, hits give low values 1.01 | locus YCR088W, strain abp1, hits give low values 0.992 | locus YDL005C, strain med2, hits give low values 0.998 | locus YDL035C, strain GPR1, hits give low values 1.01 | locus YDL040C, strain nat1, hits give low values 0.999 | locus YDL074C, strain BRE1, hits give low values 1.01 | locus YDL101C, strain DUN1, hits give low values 1.01 | locus YDL134C, strain PPH21, hits give low values 1.01 | locus YDL185W, strain tfp1, hits give low values 1.01 | locus YDL192W, strain arf1, hits give low values 1 | locus YDR001C, strain nth1, hits give low values 1 | locus YDR069C, strain doa4, hits give low values 1.01 | locus YDR101C, strain arx1, hits give low values 0.996 | locus YDR137W, strain rgp1, hits give low values 0.953 | locus YDR150W, strain NUM1, hits give low values 1 | locus YDR159W, strain sac3, hits give low values 1.03 | locus YDR162C, strain NBP2, hits give low values 1.01 | locus YDR195W, strain ref2 0.969 | locus YDR297W, strain sur2, hits give low values 1 | locus YDR318W, strain mcm21, hits give low values 1.02 | locus YDR334W, strain swr1, hits give low values 0.995 | locus YDR335W, strain msn5, hits give low values 1 | locus YDR388W, hits give low values 1.01 | locus YDR392W, strain spt3, hits give low values 0.996 | locus YDR502C, strain sam2, hits give low values 1.01 | locus YEL003W, strain gim4, hits give low values 1 | locus YEL037C, strain rad23, hits give low values 1.01 | locus YEL061C, strain CIN8 (second series), hits give low values 1 | locus YEL061C, strain CIN8, hits give low values 1.01 | locus YER015W, strain faa2, hits give low values 1 | locus YER016W, strain bim1, hits give low values 1 | locus YER110C, hits give low values 1.01 | locus YER111C, strain swi4, hits give low values 0.994 | locus YER155C, strain BEM2 (second series), hits give low values 0.992 | locus YER155C, strain BEM2, hits give low values 1.01 | locus YER167W, strain BCK2, hits give low values 1.01 | locus YFR010W, strain ubp6, hits give low values 1.01 | locus YGL078C, strain dbp3, hits give low values 1.02 | locus YGL086W, strain mad1, hits give low values 1.01 | locus YGL167C, strain pmr1, hits give low values 0.998 | locus YGL173C, strain kem1, hits give low values 0.996 | locus YGL227W, strain vid30, hits give low values 0.988 | locus YGL240W, strain doc1, hits give low values 0.99 | locus YGL248W, strain PDE1, hits give low values 1.01 | locus YGL253W, strain hxk2, hits give low values 0.999 | locus YGR078C, strain PAC10, hits give low values 0.997 | locus YGR135W, strain pre9, hits give low values 0.997 | locus YGR229C, strain SMI1, hits give low values 1 | locus YGR252W, strain gcn5, hits give low values 0.983 | locus YHR013C, strain ard1, hits give low values 1 | locus YHR027C, strain rpn1, hits give low values 0.994 | locus YHR030C, strain SLT2, hits give low values 0.979 | locus YHR079C, strain IRE1 (second series), hits give low values 1.02 | locus YHR079C, strain IRE1, hits give low values 0.978 | locus YHR094C, strain hxt1, hits give low values 1.01 | locus YHR129C, strain ARP1, hits give low values 1.01 | locus YHR142W, strain chs7, hits give low values 0.995 | locus YHR200W, strain rpn10, hits give low values 1.01 | locus YIL066C, strain RNR3, hits give low values 1.02 | locus YIL073C, strain SPO22, hits give low values 1.07 | locus YIL125W, strain kgd1, hits give low values 1 | locus YIR030C, strain dcg1, hits give low values 1.02 | locus YJL092W, strain hpr5, hits give low values 0.995 | locus YJL095W, strain BCK1 (second series), hits give low values 1 | locus YJL095W, strain BCK1, hits give low values 0.987 and 0.984 | locus YJL115W, strain asf1, hits give low values 0.986 | locus YJL129C, strain trk1, hits give low values 0.997 | locus YJL134W, strain LCB3, hits give low values 0.993 | locus YJL154C, strain vps35, hits give low values 1 | locus YJL164C, strain tpk1, hits give low values 1.01 | locus YJL166W, strain qcr8, hits give low values 1 | locus YJL168C, strain set2, hits give low values 1.01 | locus YJL187C, strain SWE1 (second series), hits give low values 1.01 | locus YJL187C, strain SWE1, hits give low values 1.01 | locus YJR043C, strain POL32, hits give low values 1.01 | locus YJR066W, strain TOR1, hits give low values 0.928
